# Screens: PubChem BioAssay, National Center for Advancing Translational Sciences (NCATS)
# Pf Dd2 growth – qHTS Primary assay for Inhibitors of Plasmodium falciparum Dd2 growth in vitro; P. falciparum Dd2 growth, SYBR Green, 72 h; AID 1347417, 2020; Potency, µM (top dose mostly 28.9 µM), for the others: at the top dose activity, negative = inhibition, most hits filed as inhibitors; 4.3% of 120,000 active; active means well fitted inhibition curve with a large enough effect;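 further: plate controls were DMSO vehicle for no effect and reference drug for full effect; nearly all actives have a fitted effect of over 65% in size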
#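 Readout: SYBR Green fluorescence, 485 nm excitation, 535 nm emission, after ~16 h lysis at 37C. Before that, Dd2-infected red cells (2.5% hematocrit) grew 72 h with compound, 29 uM top final concentration.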
# * marks the source's active call; other numbers are inactive results; i = inactive; [ ] = another dose, or the depositor's remark. This excerpt belongs to a sample that is enriched for hits. Potency means the concentration at half of the fitted maximal effect.
SMILES,Pf Dd2 growth
Cc1cccc(Cn2c(SCc3ccc(C(=O)NCCc4ccccc4)cc3)nc3cccnc32)c1,11µM*
COc1ccc(Cl)cc1NC(=O)c1cc(S(=O)(=O)N2CCC(C)CC2)cn1C,28%
Cc1cccc(OCCc2noc(C3CCCCN3S(C)(=O)=O)n2)c1 (configuration not stated),-18%
Cc1nc2c(c(-c3ccc(Cl)cc3)n1)CCN(C(=O)c1ccccc1C)CC2,-15%
COc1ccc(N2CCN(C(=O)CCc3conc3-c3ccc(F)cc3)CC2)cc1,i
CC(=O)N1CCC(C2CCN(S(=O)(=O)c3ccccc3Cl)C2)CC1 (configuration not stated),-12%
CCn1cnnc1CC1CCN(C(=O)C2CCCC2)C1 (configuration not stated),9%
COc1ccc(C(=O)N[C@H](c2cccs2)C2CC(O)C2)c(F)c1F (some centres not stated),-7%
Cc1cc(Cn2cc3c4c(cccc42)[C@H](CC(C)C)N[C@H](C(=O)NC2CCC2)C3)no1,-24%[44.1 µM]
CC1=C[C@@H](CO)[C@H](C(C)C)C[C@H]1Cc1nnc(-c2ccc(N(C)C)cc2)o1,2µM*
Cc1ccc(Cl)cc1N1CCN(C(=O)C2CCN(S(=O)(=O)c3ccc4c(c3)oc(=O)n4C)CC2)CC1,i
CCOc1ccc(NC(=O)Cn2c(-c3cnccn3)nc(C)c(CCO)c2=O)cc1,i
O=C(NCCCN1CCCCCC1)c1ccc2c(c1)sc1nc(-c3ccccc3)cn12,10µM*
CC(C)CCNC(=O)CC1CCCN(c2cnn(C)c(=O)c2)C1 (configuration not stated),-5%
COc1cccc(CNC(=O)C2=C(C)C(=O)OC23CCCCCC3)c1,-20%
COc1ccccc1CC(=O)N1CCCc2ncc(C(=O)N(C)c3ccccc3)cc21,-4%[44.1 µM]
Cc1coc2c(C)c3oc(=O)c(CC(=O)NCc4ccccc4)c(C)c3cc12,-8%
O=C(CN1CC2CC(C1)[C@H]1CCCC(=O)N1C2)NCc1ccccc1 (some centres not stated),5%
Cc1ccc(-n2c(C)cc(C(=O)C(=O)Nc3ccccc3)c2C)c(C)c1,5µM*
Cc1cccc(N2CCN(C(=O)C3CCCN(S(=O)(=O)c4ccc5c(c4)oc(=O)n5C)C3)CC2)c1C (configuration not stated),11µM*
Cc1ccc(-c2nnc(Nc3ccc(F)cc3)c3ccccc23)cc1S(=O)(=O)NC(C)C,11µM*
O=C(Nc1ccccc1F)N1CCC(N2C(=O)C3(CCCCC3)C2c2ccccc2)CC1 (configuration not stated),i
Cc1ccc2c(c1)N(CC(=O)N1[C@@H]3CC[C@H]1CNC(=O)C3)C(=O)CO2,-1%
COc1cccc(NC(c2nnc(-c3ccccc3)o2)c2ccc(F)cc2Cl)c1 (configuration not stated),10µM*
O=C(c1ccc(Cl)cc1)N1CCC(c2n[nH]c(=O)n2-c2ccccc2)CC1,33%
SMILES,Pf Dd2 growth
CNCC(=O)N1CCC(n2nccc2NC(=O)Nc2ccccc2OC)CC1,-6%
COCC(=O)N[C@@H]1CN(Cc2cccnc2)C[C@H]1CN(C)C,-22%
Cc1ccc(-c2cccc(C=O)c2)c(C)c1,4%[44.1 µM]
Cc1noc(-c2cn(C3CCN(C(=O)c4ccc(C)s4)CC3)nn2)n1,i
CCOC(=O)c1[nH]c(C)c(CCC(=O)NCc2ccc(OC)cc2)c1C,-6%
CCN(CC)CCNC(=O)c1cn(CC)c2ccc(S(=O)(=O)N3CCc4ccccc4C3)cc2c1=O,i
Cc1ccc2c(c1)-c1c(c(C(=O)N3CCN(c4cc(Cl)ccc4C)CC3)nn1C)CS2,10µM*
COc1cc(F)ccc1-c1cc(-c2cn[nH]c2)c2cncn2c1,i
O=C(CCC[C@@H]1[C@H]2CCCN3CCC[C@@H](CN1C(=O)c1ccccc1)[C@@H]23)NCCCN1CCCC1=O,-3%
COc1ccc(CN2CCC3(CC2)CNc2ccccc2[S+](=O)([O-])N3)cc1,i
Cc1ccc(CCCN2CCOc3ccc(C(=O)NCc4ccccc4F)cc3C2)o1,-9%
CC(C)n1cc2cc(C(=O)NCc3cccnc3)sc2c1,i
CC1(CNc2ccccc2)COc2ccc(C(=O)NCCc3cnc[nH]3)cc2N1 (configuration not stated),i
COc1ccc(-c2nc3c(c(SCC(=O)Nc4ccccc4OC)n2)Cc2cccc(C)c2O3)cc1,11µM*
Cc1ccc(CSc2nc3cccnc3n2Cc2ccc(C(=O)NCCc3ccccc3)cc2)cc1,-13%
CCc1nnc(NC(=O)C2CC(=O)N(c3n[nH]c4cccc(F)c34)C2)s1 (configuration not stated),-9%
COc1ccc(C(=O)N2CCCC(c3nc(-c4cnccn4)no3)CCNC(=O)CC2)cn1 (configuration not stated),i
Cc1ccc(-c2cc(C(=O)NCCN3CCN(C)CC3)n(C)c2)cc1,-15%
CC(C)C1c2nccn2CCCN1C(=O)c1cnco1 (configuration not stated),7%
CC(C)c1noc(CC2CCN(C(=O)c3ccc(F)cc3)CC2)n1,17%
Cc1oc2ccn(C)c(=O)c2c1C(=O)NCc1ccccc1F,i
COc1ccc(-c2cc(N3CCCN(C(=O)CCCc4ccccc4)CC3)n[nH]2)cc1,2.2µM*
CSc1cccc(NC(=O)O[C@@H]2CC[C@]3(C)C(CC[C@@H](O)[C@H]3CC(=O)N3CCC[C@H]3CO)[C@]2(C)CO)c1 (some centres not stated),-18%
CC(C)CCNC(=O)c1cnc2n1CCN(Cc1ccc(C(C)C)cc1)CC2,-16%[44.1 µM]
CC(=O)NC1(C)CCN(Cc2cnc(-c3cccc(C(F)(F)F)c3)s2)CC1,i
SMILES,Pf Dd2 growth
c1cc2nc(C3CCNCC3)[nH]c2cn1,-1%[44.1 µM]
O=C(Nc1cccc(F)c1)C1CCN(S(=O)(=O)c2ccc3[nH]c4c(c3c2)CCCCC4)CC1,11µM*
Cc1ccccc1CNC(=O)c1ccc(Cn2c(SCc3cccc(F)c3)nc3cccnc32)cc1,-16%
CCOc1ccccc1-c1noc(-c2nnn3c2COC(c2ccc(OC)cc2)C3)n1 (configuration not stated),-4%
CN(C)c1ccc(CN2CCc3nc(C4CC4)nc(-c4ccc(O)cc4)c3CC2)cc1,-17%
CCn1ccc(C(=O)NCC2Cn3cccc3C(=O)N2CC(C)C)n1 (configuration not stated),-19%
C=Cc1ccc(Cn2c(C(=O)O)c(CNCc3ccccc3)c3ccc(C)cc32)cc1,7.9µM*
COc1cc(=O)n2c(c1C(=O)Nc1ccccc1Cl)CCCC2,3%
CCCNC(=O)C1COC2(CCN(C(=O)Cc3ccccc3)CC2)N1C(=O)c1cccc(C)c1 (configuration not stated),i
COCCN1CCCN(C(=O)c2cc(C)ccc2C)c2ccccc21,10µM*
CCc1noc(-c2cn(C3CCN(C(=O)COc4ccc(F)cc4)C3)nn2)n1 (configuration not stated),i
Cc1ncoc1C(=O)N[C@@H]1CN(Cc2ccccc2)C[C@H]1CN(C)C,i
